Screening data: PubChem BioAssay, National Center for Advancing Translational Sciences (NCATS)
BRCT inh red: inhibitors of human BRCA1 BRCT-phosphoprotein interaction (red fluorophore); BRCT-phosphopeptide binding, red fluorescence polarization; Potency, µM (titrated, usually from 76.9 µM), actives largely listed as inhibitors; AID 892; 75,000 compounds, 0.03% hits; P38398
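Fluorescence polarization: 100 nM His-tagged BRCA1 BRCT with 100 nM TAMRA-labelled phospho-BACH1 decapeptide, phosphate buffer pH 7.3 with 150 mM NaCl, DTT, 0.01% Tween 20; 12 min RT. Binding inhibition seen as FP decrease.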
DNA Pol III inh: DNA polymerase III holoenzyme inhibition | reconstituted DNA polymerase III holoenzyme replication, biochemical | AID 603 | 71,000 compounds, 0.25% hits | Potency, µM (titrated, usually from 57.1 µM)
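Reconstituted *E. coli* holoenzyme (0.35 nM Pol III, 1 nM beta, 154 nM SSB, 2 nM primase) was preincubated with compound for 15 min at RT. Synthesis on 1.4 nM ssM13Gori ran 35 min, then was stopped with PicoGreen/EDTA and read as dsDNA fluorescence.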
TSHR agonist: agonists of human thyroid stimulating hormone receptor; HEK293-CNG-TSHR cells (CNG channel as cAMP sensor), membrane potential dye, cAMP; Potency, µM (doses to about 57.1 µM), most hits filed as activators; 73,000 compounds, 0.48% hits; AID 926; active = well fitted activation curve with a large enough effect in the main read-out, with a control signal flat, not every such curve was filed as active; inconclusive = small, poorly fitted or top-dose-only effect, or a change in a side signal; inactive = no such curve, though single readings can be large or run the other way; reference of the percent scale not stated here;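 also: the control signal comes from parental cells without the receptor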
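cAMP rise detected as CNG-channel membrane depolarization by fluorescent dye (emission 590 nm), 30 min after compound, following 60 min dye loading containing 100 uM RO 20-1724 at room temperature. Cells: TSHR/CNG HEK 293, with parental CNG HEK 293 as control.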
HEK293 cAMP ctrl: counter-screen for TSHR agonists: cAMP increase in parental HEK293; parental HEK293 CNG cAMP sensor, membrane potential fluorescence; 73,000 compounds, 2.5% hits; Potency, µM (series often up to 57.1 µM), actives largely listed as activators; also: nearly all actives have a fitted effect of over 55% in size
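Parental HEK 293 cells stably expressing a cAMP-gated CNG channel were loaded with membrane potential dye containing 100 uM RO 20-1724 for 60 min. Compound added for 30 min; depolarization read as fluorescence intensity at 590 nm.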
YjeE inh: inhibitors of E. coli YjeE (TsaE); P0AF67; purified YjeE enzyme, qHTS inhibition assay; Potency, µM; 71,000 compounds, 0.05% hits; AID 605
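Purified YjeE (10 uM) with BODIPY Texas Red-labeled ADP probe (2 uM); compounds pin-transferred, 15 min at room temperature. Binding inhibition read as decreased fluorescence polarization; ADP titration as control.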
BRCT inh green: blocks human BRCA1 BRCT binding to phosphopeptide, green readout; BRCA1 BRCT-phosphopeptide binding, green fluorescence polarization; Potency, µM (highest dose often 76.9 µM), hits mostly inhibitors; 75,000 compounds, 0.05% hits
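Fluorescence polarization: His-tagged BRCT (~35 kDa BRCA1 C-terminus, 250 nM) bound to 100 nM fluorescein-labeled phosphorylated 10-aa BACH1 peptide, pH 7.3 phosphate buffer with DTT and Tween 20. Compounds incubated 12 min at room temperature; inhibition read as lowered polarization.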
A number is an active result; . = inactive; ? = inconclusive; / = not tested or not shown; ! = not confirmed by another sample; [ ] = dose if it differs, or a comment. A selection: hits, their analogues and other compounds. The true share with any hit is near 3.2%. Unless noted, calls follow the shape of the dose curve; as a rule, active = well fitted curve in the direction sought with a large enough effect; inconclusive = small, poorly fitted or top-dose-only effect, or another doubt; inactive = no such curve, though single readings can be large; an effect the other way counts as inactive or inconclusive.

SMILES | BRCT inh red | DNA Pol III inh | TSHR agonist | HEK293 cAMP ctrl | YjeE inh | BRCT inh green
CCOC(=O)c1c(C)n(Cc2ccco2)c2ccc(O)cc12 | . | . | . | . | . | .
CN1CCC2(CC1)CCN(C(=O)c1ccco1)CC2 | . | . | . | . | . | .
O=C1OC(=O)c2c(Cl)c(Cl)c(Cl)c(Cl)c21 | . | . | ? | 40µM | . | .
CCC(=O)c1cn(Cc2ccccc2C#N)c2ccccc12 | . | . | ? | 20µM | . | .
Cc1cccc(C2=NCC(=O)N(CC(=O)NCc3ccco3)c3sc4c(c32)CCCC4)c1 | . | . | ? | ? | . | .
N#CC(C(=O)C12CC3CC(CC(C3)C1)C2)c1nc2ccccc2[nH]1 (stereo not given) | . | . | ? | 3.2µM | . | .
OC(c1ccc(Cl)cc1)(c1ccc(Cl)cc1)C(Cl)(Cl)Cl | . | . | ? | . | . | .
N#CC(C#N)=NNc1ccc(OC(F)(F)F)cc1 | . | / | ? | 0.63µM | / | .
CC(C)Nc1ccc(Nc2ccccc2)cc1 | . | . | ? | . | 100µM | .
O=C(c1ccco1)N1CCN(Cc2ccccc2C(F)(F)F)CC1 | . | .[11.4 µM] | ? | 4µM | . | .
C[C@@H]1[C@H]2C=C[C@@H]1[C@@H](c1c3ccc(=O)c(O)c-3oc3c(O)c(O)ccc13)[C@@H]2C(=O)O | ? | 0.13µM | .[11.4 µM] | .[11.4 µM] | . | ?
COc1cc(C=C(C#N)C#N)cc(O)c1O | . | . | . | . | . | .
CN1[C@@H]2CC[C@H]1CC(O[C@@H](c1ccccc1)c1ccc(Cl)cc1)C2 (stereo not given in full) | . | . | ? | 40µM | ? | .
O=C(Oc1ccccc1)N1CCC[C@@]2(CCN(Cc3nccs3)C2)C1 | . | . | . | . | . | .
CCCN[C@@H]1CCc2c(OC)cccc2[C@@H]1C | . | . | . | . | . | .
CC(C)c1nccn1Cc1ccc(Cl)cc1Cl | .[15.4 µM] | .[11.4 µM] | ? | 3.2µM | . | .[15.4 µM]
NC(=NCCC[C@@H](N)C(=O)O)N[N+](=O)[O-] | / | . | ? | ? | . | /
c1ccc2c([C@@H]3CCN(CCN4CCOCC4)C3)c[nH]c2c1 | .[15.4 µM] | .[11.4 µM] | .[11.4 µM] | .[11.4 µM] | . | .[15.4 µM]
Cc1[nH]nc2c1C1(CCC3(CC1)OCCO3)C(C#N)=C(N)O2 | . | . | 10µM | . | . | .
O=C(O)[C@@H](O)[C@@H](O)[C@@H]1[O][Sb][O][C@@H]1CO | .[15.4 µM] | .[11.4 µM] | / | .[11.4 µM] | . | .[15.4 µM]
CO[C@H]1[C@H](O)[C@H](O[C@@H]2[C@H](Oc3cccc4c(O)c5c(=O)oc6ccc(C)c7c(=O)oc(c34)c5c67)O[C@@H](C)[C@H](O)[C@H]2O)O[C@@H](C)[C@@H]1O | .[15.4 µM] | 3.2µM | .[11.4 µM] | .[11.4 µM] | . | .[15.4 µM]
CCCOc1ccc2[nH]cc(C3=CCNCC3)c2n1 | . | . | . | . | . | .
CC(C)(C)NCc1cccn1-c1sc2c(c1C#N)CCCC2 | . | . | ? | 25µM | . | .
O=C(O)c1nn(Cc2ccc(Cl)cc2Cl)c2ccccc12 | . | . | ? | 40µM! | . | .
CN(C)C1(c2nnnn2-c2ccc(Cl)cc2)CCCCC1 | . | . | . | . | . | .
SMILES | BRCT inh red | DNA Pol III inh | TSHR agonist | HEK293 cAMP ctrl | YjeE inh | BRCT inh green
C=C[C@@H]1CN2CC[C@@H]1C[C@H]2[C@H](O)c1ccnc2ccccc12 | / | . | . | . | . | /
CCCCn1c(C)c(C(=O)OCC)c2c(CN3CCOCC3)c(O)ccc21 | . | . | ? | 6.3µM | . | .
CN1CCN(c2ccc([N+](=O)[O-])c3[nH]o[n+](=O)c23)CC1 | .[15.4 µM] | .[11.4 µM] | / | .[11.4 µM] | . | .[15.4 µM]
Cc1c2ccncc2c(C)c2c1[nH]c1ccccc12 | . | 7.9µM | . | . | . | .
C[C@@H]1CC[C@@]2(OC1)O[C@H]1[C@@H](O)[C@H]3[C@@H]4CC[C@H]5C[C@@H](O[C@@H]6O[C@H](CO)[C@H](O[C@@H]7O[C@H](CO)[C@@H](O)[C@H](O[C@@H]8OC[C@@H](O)[C@H](O)[C@H]8O)[C@H]7O[C@@H]7O[C@H](CO)[C@@H](O)[C@H](O[C@@H]8O[C@H](CO)[C@@H](O)[C@H](O)[C@H]8O)[C@H]7O)[C@H](O)[C@H]6O)[C@H](O)C[C@]5(C)[C@H]4CC[C@]3(C)[C@H]1[C@@H]2C | . | . | ? | ? | . | .
CC(C)(C)c1cc(C=C(C#N)C#N)cc(C(C)(C)C)c1O | . | . | ? | 0.79µM | . | .
N#CS.N=C=S.N=C=S.[Cu].[NH2-].[NH2-].[NH2-].[NH2-].c1ccc2ncccc2c1 | .[15.4 µM] | .[11.4 µM] | ? | ? | . | .[15.4 µM]
O=C(Oc1ccccc1)N1CCC2(CC1)CN(C(c1ccccc1)c1ccccc1)C2 | . | . | ? | 32µM | . | .
CCCCNC(=O)n1c(NC(=O)OC)nc2ccccc21 | . | . | ? | ? | . | .
COc1ccc(C2=NCC(=O)N(CC(=O)NCc3ccco3)c3sc4c(c32)CCCC4)cc1 | . | . | 16µM | . | . | .
ClC=CCl | . | . | . | . | . | .
Cc1noc(C)c1C(=O)N1CCC2(CCCN(CC(C)C)C2)CC1 | . | . | ? | 16µM | . | .
Cc1nn(C2CCOC(C)(C)C2)c2c1C(c1ccc3c(c1)OCO3)SCC(=O)N2 (stereo not given) | . | / | . | . | / | .
CNc1ccc2oc(C[C@@H]3O[C@@]4(CC[C@H]3C)O[C@@H]([C@@H](C)C(=O)c3ccc[nH]3)[C@@H](C)C[C@H]4C)nc2c1C(=O)O | / | . | . | . | . | /
C[N+](=O)[O-] | . | . | . | . | . | .
CCC(=O)O[C@H]1CC[C@H]2[C@@H]3CCC4=CC(=O)CC[C@]4(C)[C@H]3CC[C@]12C | . | . | ? | 16µM | . | .
c1ccc2c(c1)[nH]c1cnccc12 | . | / | / | / | / | .
Ic1ccccc1CN[C@@H]1C2CCN(CC2)[C@H]1C(c1ccccc1)c1ccccc1 | . | . | ? | ? | . | .
N#Cc1ccccc1Cn1cc(C(=O)c2ccco2)c2ccccc21 | . | . | ? | 16µM | . | .
CCCN(CCC)[C@@H]1CCc2c(OC)cccc2[C@@H]1C | . | . | ? | 32µM | . | .
C/C=C(\C)C(=O)O[C@@H]1C(C)=C2[C@H]([C@@H]1OC(=O)CCCCCCC)[C@@](C)(OC(C)=O)C[C@@H](OC(=O)CCC)[C@@]1(O)[C@H]2OC(=O)[C@]1(C)O | . | . | / | . | . | .
CSc1nc2ccccc2n1C(=O)Oc1ccccc1 | . | . | ? | 25µM | . | .
CC(C)CC(N(C)C)C1(c2ccc(Cl)cc2)CCC1 (stereo not given) | . | / | ? | 25µM | / | .
C[N+]1([O-])[C@H]2CC[C@H]1CC(OC(=O)[C@@H](CO)c1ccccc1)C2 (stereo not given in full) | .[15.4 µM] | .[11.4 µM] | .[11.4 µM] | .[11.4 µM] | . | .[15.4 µM]
